The text below walks through data of PubChem BioAssay AID504333 (National Center for Advancing Translational Sciences (NCATS), 2011).

The campaign covered roughly 360,000 compounds. About 16,000 (4.4%) were called active. A call without a number means that no potency is given here. Another 9% or so got no clear call; they are omitted. The call rests on the fitted dose curve; in most records, active means well fitted inhibition curve with a large enough effect; inconclusive means small, poorly fitted or top-dose-only effect; inactive means no such curve, though single readings can be large or run the other way. Many of the other results were omitted from the sample, so actives are more common in it than they were.
Potency means the concentration at half of the fitted maximal effect.

Bromodomain adjacent to zinc finger domain protein 2B (Homo sapiens), sequence (Q9UIF8 whole entry, looked up, the tested form may be a part): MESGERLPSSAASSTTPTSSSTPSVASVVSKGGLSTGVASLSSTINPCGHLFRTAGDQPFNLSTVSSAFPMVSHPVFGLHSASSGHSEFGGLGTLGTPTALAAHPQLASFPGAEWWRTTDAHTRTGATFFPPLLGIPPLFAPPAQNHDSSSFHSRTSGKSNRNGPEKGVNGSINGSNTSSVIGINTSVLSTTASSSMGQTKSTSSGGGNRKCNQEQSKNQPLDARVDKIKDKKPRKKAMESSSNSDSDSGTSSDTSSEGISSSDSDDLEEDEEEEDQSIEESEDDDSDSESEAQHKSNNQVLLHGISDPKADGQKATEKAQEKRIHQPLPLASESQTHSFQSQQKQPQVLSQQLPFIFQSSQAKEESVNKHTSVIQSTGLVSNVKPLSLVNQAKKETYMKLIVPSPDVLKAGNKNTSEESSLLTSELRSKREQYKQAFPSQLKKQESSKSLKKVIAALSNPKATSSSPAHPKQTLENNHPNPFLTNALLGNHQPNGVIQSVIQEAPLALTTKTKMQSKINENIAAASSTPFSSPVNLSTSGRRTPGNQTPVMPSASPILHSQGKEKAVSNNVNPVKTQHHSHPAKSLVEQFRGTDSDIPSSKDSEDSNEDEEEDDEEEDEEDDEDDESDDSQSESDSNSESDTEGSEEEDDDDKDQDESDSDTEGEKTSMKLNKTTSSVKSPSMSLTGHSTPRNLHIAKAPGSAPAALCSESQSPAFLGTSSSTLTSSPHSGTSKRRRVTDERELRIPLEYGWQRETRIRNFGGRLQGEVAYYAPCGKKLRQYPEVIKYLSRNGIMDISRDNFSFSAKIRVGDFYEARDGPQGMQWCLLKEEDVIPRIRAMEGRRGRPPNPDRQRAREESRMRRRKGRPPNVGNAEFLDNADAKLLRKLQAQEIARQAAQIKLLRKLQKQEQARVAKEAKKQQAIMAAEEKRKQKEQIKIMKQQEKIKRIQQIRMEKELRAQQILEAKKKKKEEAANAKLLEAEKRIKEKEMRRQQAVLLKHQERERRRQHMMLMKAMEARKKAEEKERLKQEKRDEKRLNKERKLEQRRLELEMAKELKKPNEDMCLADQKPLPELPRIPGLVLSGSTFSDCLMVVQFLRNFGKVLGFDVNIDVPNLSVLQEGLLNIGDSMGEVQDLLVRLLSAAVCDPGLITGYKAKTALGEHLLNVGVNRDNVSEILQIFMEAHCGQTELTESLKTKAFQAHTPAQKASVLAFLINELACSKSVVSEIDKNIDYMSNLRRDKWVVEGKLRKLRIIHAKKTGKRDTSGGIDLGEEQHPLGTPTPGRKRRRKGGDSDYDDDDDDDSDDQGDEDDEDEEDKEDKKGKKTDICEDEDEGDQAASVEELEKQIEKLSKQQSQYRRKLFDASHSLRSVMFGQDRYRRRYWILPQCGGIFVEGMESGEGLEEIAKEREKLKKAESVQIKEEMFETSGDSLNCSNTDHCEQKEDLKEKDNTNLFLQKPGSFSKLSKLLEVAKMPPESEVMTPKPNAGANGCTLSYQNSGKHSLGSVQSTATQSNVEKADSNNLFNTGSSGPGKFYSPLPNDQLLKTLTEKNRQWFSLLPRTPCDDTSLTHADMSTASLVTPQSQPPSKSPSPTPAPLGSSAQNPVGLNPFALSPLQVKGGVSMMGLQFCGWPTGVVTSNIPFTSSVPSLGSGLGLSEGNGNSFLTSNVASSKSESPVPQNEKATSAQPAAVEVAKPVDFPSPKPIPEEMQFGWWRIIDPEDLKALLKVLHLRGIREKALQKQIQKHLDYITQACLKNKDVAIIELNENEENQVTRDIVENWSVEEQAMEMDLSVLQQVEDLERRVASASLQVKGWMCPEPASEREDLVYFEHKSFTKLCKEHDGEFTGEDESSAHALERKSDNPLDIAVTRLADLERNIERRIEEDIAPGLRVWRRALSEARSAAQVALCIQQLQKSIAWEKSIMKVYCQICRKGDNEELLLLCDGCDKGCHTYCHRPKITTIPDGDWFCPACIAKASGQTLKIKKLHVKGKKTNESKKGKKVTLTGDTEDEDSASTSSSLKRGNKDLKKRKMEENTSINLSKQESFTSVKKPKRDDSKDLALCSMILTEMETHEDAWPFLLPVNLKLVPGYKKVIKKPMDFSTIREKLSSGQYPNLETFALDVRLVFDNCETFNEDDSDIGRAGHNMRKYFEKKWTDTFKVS

In this assay the target is Bromodomain adjacent to zinc finger domain protein 2B (Homo sapiens) (UniProt Q9UIF8). Briefly: qHTS Assay for Inhibitors of BAZ2B. Further: nearly all actives have a fitted effect of over 60% in size. The conditions noted are these: AlphaScreen BAZ2B-H3K14Ac peptide displacement; series mostly up to 114 µM. The gist of the method:
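BAZ2B (50 nM) with biotin-H3(5-23)K14Ac peptide (50 nM) in PBS pH 7.4, 0.01% Tween-20, preformed 30 min, then compound 30 min at room temperature; top concentration 110uM. AlphaScreen streptavidin donor/nickel chelate acceptor beads (10 ug/mL final), 20 min dark, signal read.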
Background: qHTS replaces the single test concentration by a dilution series.
Take `CN1CCN(Cc2ccccc2C(F)(F)F)CC1`: the Potency entry was “inactive”.

Consider `CCN(CC)c1ccc([N+](=O)[O-])c2cccnc12`, for which the Potency was 28.2 µM (active).

Take `CCN(CC)C(=O)c1ccc(NC(=O)c2sccc2-c2ccccc2)cc1`: the Potency entry was “inactive”.

On to `Cc1cc(C(=O)OCC(=O)Nc2c(F)cccc2F)c(C)n1C1CC1`, for which the Potency result was “inactive”.

Consider `Cc1ccc(C(C)C)c(OCC(=O)N2CCN(CC(=O)N3CCOCC3)CC2)c1`, for which the Potency result was “inactive”.

As to `CCC(=NCc1ccco1)c1c(O)n(Cc2ccccc2)c(=O)[nH]c1=O`, the Potency was 50.1 µM (active).

On to `CC(C)n1c(=O)c(C=Nc2ccc(Br)cc2)c(O)n(Cc2ccco2)c1=O`, for which the Potency result is “inactive”.

Regarding `COC(=O)C1=C(c2ccc(C(C)=O)cc2)C[C@@H]2CC[C@H]1N2C(=O)NCCNC(C)=O`, the Potency result was “inactive”.

For the compound `O=C(CCC(=O)N1C[C@H]2C[C@@H](C1)c1cccc(=O)n1C2)NCc1ccccc1C(F)(F)F`, the Potency entry is “inactive”.

For the compound `CC(C)c1ccc(OCC(=O)N2CCCN(C)CC2)cc1`, the Potency result is “inactive”.

Consider `O=C(N/N=C/c1c(O)n(Cc2ccccc2)c(=O)[nH]c1=O)c1ccccc1`, for which the Potency was 50.1 µM (active).

Take `CN(C)CC1Oc2ccccc2OC1(O)c1ccccc1` (stereo not given): the Potency entry is “inactive”.

Regarding `C=CCN1C(=O)NC(=O)/C(=C/c2ccc(OCC(=O)Nc3ccc(C)cc3)cc2)C1=O`, the Potency was 50.1 µM (active).

Turning to `c1ccc(CC2CCCCN2)cc1` (stereo not given), the Potency result was “inactive”.

With `COc1ccccc1CN1CCN(C(=O)Cc2ccccc2)CC1`, the Potency was 50.1 µM (active).

As to `CCOc1ccc(-c2cc(C)[n+](CCN(CC)CC)c(-c3ccc(OCC)cc3)c2)cc1`, the Potency entry is “inactive”.

Turning to `CN(C)C(=O)Oc1ccc(OCc2cccc[n+]2C)cc1`, the Potency result is “inactive”.

As for `CC(=O)Nc1ccc(C(=O)C(Cc2ccccc2)N(C)C)cc1` (stereo not given), the Potency entry is “inactive”.

As to `COc1ccc(N2C(=O)/C(=C/c3ccco3)C(=O)NC2=S)cc1`, the Potency was 3.55 µM (active).

Consider `Cc1ccc(S(=O)(=O)N(C)c2ccc(C(=O)NCC3(N(C)C)CCCCC3)cc2)cc1`, for which the Potency entry was “inactive”.

As for `Cc1ccc2c(c1)=C/C(=C\c1c(O)[nH]c(=O)[nH]c1=O)C(=O)N=2`, the Potency result is “inactive”.

On to `CN(C)c1ccc(/C=C2\CC3C4CC=C5CC(O)CCC5(C)C4CCC3(C)C2=O)cc1` (stereo not given), for which the Potency entry was “inactive”.

Regarding `COc1ccc(CN2C(=O)NC(=O)/C(=C\c3ccc(OC)c(OC)c3OC)C2=O)cc1`, the Potency result is “inactive”.

Consider `COC(=O)C1=C(c2ccc(F)cc2F)C[C@@H]2CC[C@H]1N2C(=O)NC1CC1`, for which the Potency entry is “inactive”.

Take `COC(=O)C1=C(c2ccc(F)cc2OCc2ccccc2)C[C@@H]2CC[C@H]1N2C(=O)NCc1ccc(OC)c(OC)c1`: the Potency entry was “inactive”.

In the case of `Cc1ccc(CN2CCCC(C(=O)c3ccc4c(c3)OCO4)C2)cc1C` (stereo not given), the Potency entry was “inactive”.

As to `O=C(c1ccccc1[N+](=O)[O-])N1CCC2(CC1)OCCO2`, the Potency result was “inactive”.

With `CCN1CCN(c2nc3c(c(=O)[nH]2)CCC3)CC1`, the Potency result was “inactive”.

As for `c1cc2c(cc1[C@H]1OC[C@H]3[C@@H]1CO[C@@H]3c1ccc3c(c1)OCO3)OCO2`, the Potency result is “inactive”.

Regarding `CN(C)C(=O)Oc1ccc2c(c1)O/C(=C\c1ccccc1)C2=O`, the Potency result is “inactive”.

As for `COc1ccccc1OC(=O)c1ccc(C)c(S(=O)(=O)N2CCOCC2)c1`, the Potency result is “inactive”.

As to `COc1cc(Cn2c(N)c(C(=O)NCc3ccco3)c3nc4ccccc4nc32)cc(OC)c1OC`, the Potency entry is “inactive”.

With `COc1cccc(N2C(=O)NC(=O)/C(=C\c3ccc([N+](=O)[O-])s3)C2=O)c1`, the Potency is 31.6 µM (active).

`COC(=O)C1=C(c2ccc(F)cc2OCc2ccccc2)C[C@@H]2CC[C@H]1N2C(=O)NCc1ccc(C(C)(C)C)cc1`: the Potency entry was “inactive”.

`OC(CNC1CCCCC1)c1ccccc1` (stereo not given): the Potency result is “inactive”.

Regarding `CN(C)S(=O)(=O)c1cc(C(=O)N2CCC(C(=O)O)(c3ccccc3)CC2)ccc1Cl`, the Potency entry is “inactive”.

As to `CC1CCC(N(C)C2CCN(C)CC2)CC1` (stereo not given), the Potency entry was “inactive”.

As for `Cc1c(C(=O)O)cccc1-n1c(C)cc(/C=C2\C(=O)NC(=O)N(c3ccc4c(c3)OCO4)C2=O)c1C`, the Potency is 56.2 µM (active).

Take `COc1cccc(N2C(=O)NC(=O)/C(=C\c3cn(C)c4ccccc34)C2=O)c1`: the Potency entry is “inactive”.

Regarding `O=C(Nc1ccc(Cl)cc1C(=O)c1ccccc1)c1cc(Cl)cc(Cl)c1`, the Potency entry was “inactive”.

For `CNC(=O)O/N=C(\N)Cc1csc2ccc(Cl)cc12`, the Potency result was “inactive”.

Consider `CC[N+](C)(CC)CCC[n+]1c(-c2ccccc2)c2cc(N)ccc2c2ccc(N)cc21`, for which the Potency is 44.7 µM (active).

Consider `Cc1cccc(N2C(=O)NC(=O)/C(=C\c3cnn(-c4ccccc4)c3)C2=O)c1`, for which the Potency result was “inactive”.

For `COC(=O)C1=C(c2ccc(F)cc2OCc2ccccc2)C[C@@H]2CC[C@H]1N2C(=O)NCc1ccc(Cl)cc1`, the Potency entry was “inactive”.

Regarding `Cc1nn(-c2ccccc2)c(C)c1NC(=O)COC(=O)Cc1ccccc1`, the Potency entry was “inactive”.
